Reference: ChEMBL document CHEMBL1961873, “Compounds: GSK PKIS; Assays: Nanosyn kinase panel” (2012)

Assays:
[1] = molecular target: MAP/microtubule affinity-regulating kinase 3 (Homo sapiens) (UniProt P27448); details: at 1 µM;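 also: reported values are averaged percent inhibition of MARK3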
[2] = molecular target: T1, MAP/microtubule affinity-regulating kinase 4 (Homo sapiens) (UniProt Q96L34); details: at 0.1 µM
T1 sequence (whole entry): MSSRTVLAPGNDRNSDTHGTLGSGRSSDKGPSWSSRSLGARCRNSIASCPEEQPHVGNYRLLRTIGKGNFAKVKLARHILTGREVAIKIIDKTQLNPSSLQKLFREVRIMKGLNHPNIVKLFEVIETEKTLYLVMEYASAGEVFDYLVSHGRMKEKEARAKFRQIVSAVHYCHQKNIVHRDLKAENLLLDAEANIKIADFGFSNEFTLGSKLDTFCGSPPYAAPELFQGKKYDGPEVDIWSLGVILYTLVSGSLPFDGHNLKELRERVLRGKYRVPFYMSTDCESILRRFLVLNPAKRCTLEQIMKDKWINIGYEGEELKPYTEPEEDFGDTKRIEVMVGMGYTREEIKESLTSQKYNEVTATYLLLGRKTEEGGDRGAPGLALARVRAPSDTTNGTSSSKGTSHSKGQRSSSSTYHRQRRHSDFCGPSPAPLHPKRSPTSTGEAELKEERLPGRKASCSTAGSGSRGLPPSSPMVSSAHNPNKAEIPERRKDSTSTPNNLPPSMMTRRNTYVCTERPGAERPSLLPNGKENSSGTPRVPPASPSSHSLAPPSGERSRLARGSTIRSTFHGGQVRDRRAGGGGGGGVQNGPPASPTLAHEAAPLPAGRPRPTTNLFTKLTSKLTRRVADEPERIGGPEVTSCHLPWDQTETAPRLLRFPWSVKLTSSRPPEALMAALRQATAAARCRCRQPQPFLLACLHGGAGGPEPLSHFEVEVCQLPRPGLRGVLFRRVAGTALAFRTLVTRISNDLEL

[3] = molecular target: T1, MAP/microtubule affinity-regulating kinase 4 (Homo sapiens); details: at 1 µM
[4] = molecular target: Maternal embryonic leucine zipper kinase (Homo sapiens) (UniProt Q14680); details: at 0.1 µM
Maternal embryonic leucine zipper kinase (Homo sapiens), sequence (Q14680 whole entry, looked up): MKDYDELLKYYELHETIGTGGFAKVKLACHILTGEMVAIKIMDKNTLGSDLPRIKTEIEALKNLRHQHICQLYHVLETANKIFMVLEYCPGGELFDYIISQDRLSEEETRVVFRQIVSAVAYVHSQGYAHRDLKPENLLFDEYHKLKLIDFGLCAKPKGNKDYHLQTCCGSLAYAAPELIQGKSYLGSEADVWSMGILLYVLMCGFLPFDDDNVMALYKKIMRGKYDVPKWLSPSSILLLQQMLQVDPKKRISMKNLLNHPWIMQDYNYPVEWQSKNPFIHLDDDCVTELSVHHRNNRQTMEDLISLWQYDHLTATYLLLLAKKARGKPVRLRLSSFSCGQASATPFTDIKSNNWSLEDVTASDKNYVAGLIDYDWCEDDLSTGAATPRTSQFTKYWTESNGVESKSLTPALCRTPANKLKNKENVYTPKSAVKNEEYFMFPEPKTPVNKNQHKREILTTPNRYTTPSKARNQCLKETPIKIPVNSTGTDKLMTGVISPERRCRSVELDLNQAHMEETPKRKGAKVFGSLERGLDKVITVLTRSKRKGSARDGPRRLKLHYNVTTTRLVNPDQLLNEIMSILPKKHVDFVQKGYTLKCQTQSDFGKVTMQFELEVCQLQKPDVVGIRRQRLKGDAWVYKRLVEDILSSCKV

[5] = molecular target: Maternal embryonic leucine zipper kinase (Homo sapiens) (UniProt Q14680); details: at 1 µM
[6] = molecular target: MAP kinase-interacting serine/threonine-protein kinase 1 (Homo sapiens) (UniProt Q9BUB5); details: at 0.1 µM
MAP kinase-interacting serine/threonine-protein kinase 1 (Homo sapiens), sequence (Q9BUB5 whole entry, looked up): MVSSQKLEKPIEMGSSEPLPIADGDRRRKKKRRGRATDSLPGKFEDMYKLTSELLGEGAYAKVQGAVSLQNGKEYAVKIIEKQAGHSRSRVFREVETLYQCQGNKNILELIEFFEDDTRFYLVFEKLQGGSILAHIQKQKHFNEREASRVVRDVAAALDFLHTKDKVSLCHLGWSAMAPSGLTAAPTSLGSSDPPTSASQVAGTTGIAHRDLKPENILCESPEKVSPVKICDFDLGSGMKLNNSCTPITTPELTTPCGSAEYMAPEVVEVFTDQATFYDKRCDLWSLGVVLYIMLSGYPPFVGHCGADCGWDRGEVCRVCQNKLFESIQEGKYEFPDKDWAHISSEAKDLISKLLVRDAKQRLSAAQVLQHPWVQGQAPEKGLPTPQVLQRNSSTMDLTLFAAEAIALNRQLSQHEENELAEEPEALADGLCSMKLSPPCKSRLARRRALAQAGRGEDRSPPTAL

[7] = molecular target: MAP kinase-interacting serine/threonine-protein kinase 1 (Homo sapiens) (UniProt Q9BUB5); details: at 1 µM
[8] = molecular target: MAP kinase-interacting serine/threonine-protein kinase 2 (Homo sapiens) (UniProt Q9HBH9); details: at 0.1 µM
MAP kinase-interacting serine/threonine-protein kinase 2 (Homo sapiens), sequence (Q9HBH9 whole entry, looked up): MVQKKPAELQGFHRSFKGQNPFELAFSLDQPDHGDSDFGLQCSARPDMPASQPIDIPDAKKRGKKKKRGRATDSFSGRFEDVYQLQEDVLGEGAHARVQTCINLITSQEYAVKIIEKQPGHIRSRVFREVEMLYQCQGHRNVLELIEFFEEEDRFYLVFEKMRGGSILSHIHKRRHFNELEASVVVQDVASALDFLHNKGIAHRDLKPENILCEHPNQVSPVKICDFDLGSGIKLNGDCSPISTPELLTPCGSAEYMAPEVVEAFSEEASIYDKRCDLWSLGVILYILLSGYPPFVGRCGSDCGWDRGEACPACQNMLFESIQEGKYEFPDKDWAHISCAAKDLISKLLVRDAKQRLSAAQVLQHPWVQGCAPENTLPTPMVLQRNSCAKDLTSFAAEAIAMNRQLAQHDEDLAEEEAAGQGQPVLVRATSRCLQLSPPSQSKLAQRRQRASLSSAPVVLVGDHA

[9] = molecular target: MAP kinase-interacting serine/threonine-protein kinase 2 (Homo sapiens) (UniProt Q9HBH9); details: at 1 µM
[10] = molecular target: Serine/threonine-protein kinase MARK2 (Homo sapiens) (UniProt Q7KZI7); details: at 0.1 µM
[11] = molecular target: Serine/threonine-protein kinase MARK2 (Homo sapiens) (UniProt Q7KZI7); details: at 1 µM
[12] = molecular target: PAS domain-containing serine/threonine-protein kinase (Homo sapiens) (UniProt Q96RG2); details: at 0.1 µM
PAS domain-containing serine/threonine-protein kinase (Homo sapiens), sequence (Q96RG2 whole entry, the tested form may be a part, canonical isoform): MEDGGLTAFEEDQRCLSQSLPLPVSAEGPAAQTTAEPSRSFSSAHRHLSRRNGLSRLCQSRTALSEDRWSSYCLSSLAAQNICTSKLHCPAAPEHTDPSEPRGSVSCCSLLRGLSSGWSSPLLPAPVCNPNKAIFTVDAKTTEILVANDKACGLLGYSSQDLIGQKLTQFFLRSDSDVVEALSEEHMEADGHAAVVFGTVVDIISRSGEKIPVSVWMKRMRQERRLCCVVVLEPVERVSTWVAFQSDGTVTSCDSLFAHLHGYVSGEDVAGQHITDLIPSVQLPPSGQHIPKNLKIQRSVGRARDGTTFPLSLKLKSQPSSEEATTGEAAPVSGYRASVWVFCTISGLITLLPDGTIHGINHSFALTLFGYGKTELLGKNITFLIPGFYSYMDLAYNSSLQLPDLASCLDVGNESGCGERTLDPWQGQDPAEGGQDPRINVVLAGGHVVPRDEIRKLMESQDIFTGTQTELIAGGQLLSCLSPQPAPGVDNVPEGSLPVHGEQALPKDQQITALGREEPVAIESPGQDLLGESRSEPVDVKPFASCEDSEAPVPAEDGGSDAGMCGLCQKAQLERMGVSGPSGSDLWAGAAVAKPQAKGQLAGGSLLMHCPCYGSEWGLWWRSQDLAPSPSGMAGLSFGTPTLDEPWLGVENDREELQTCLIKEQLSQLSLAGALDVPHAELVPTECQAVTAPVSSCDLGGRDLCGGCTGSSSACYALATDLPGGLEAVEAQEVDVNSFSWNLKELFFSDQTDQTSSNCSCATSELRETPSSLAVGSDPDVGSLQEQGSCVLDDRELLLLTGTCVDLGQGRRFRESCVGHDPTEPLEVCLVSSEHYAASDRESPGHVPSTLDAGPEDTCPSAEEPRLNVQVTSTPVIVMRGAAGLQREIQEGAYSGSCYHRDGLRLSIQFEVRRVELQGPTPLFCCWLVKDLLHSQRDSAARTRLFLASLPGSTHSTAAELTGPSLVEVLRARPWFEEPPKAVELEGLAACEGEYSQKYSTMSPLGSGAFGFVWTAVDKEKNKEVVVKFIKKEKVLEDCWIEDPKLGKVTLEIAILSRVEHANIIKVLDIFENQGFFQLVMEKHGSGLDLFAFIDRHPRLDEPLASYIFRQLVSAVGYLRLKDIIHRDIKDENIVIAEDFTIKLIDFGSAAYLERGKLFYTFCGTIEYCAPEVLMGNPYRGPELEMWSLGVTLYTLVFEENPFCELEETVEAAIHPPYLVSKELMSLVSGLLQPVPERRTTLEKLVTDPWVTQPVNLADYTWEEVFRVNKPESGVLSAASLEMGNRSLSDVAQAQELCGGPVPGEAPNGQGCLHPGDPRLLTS

[13] = molecular target: PAS domain-containing serine/threonine-protein kinase (Homo sapiens) (UniProt Q96RG2); details: at 1 µM
[14] = molecular target: Phosphorylase b kinase gamma catalytic chain, skeletal muscle/heart isoform (Homo sapiens) (UniProt Q16816); details: at 0.1 µM
Phosphorylase b kinase gamma catalytic chain, skeletal muscle/heart isoform (Homo sapiens), sequence (Q16816 whole entry, looked up, canonical isoform): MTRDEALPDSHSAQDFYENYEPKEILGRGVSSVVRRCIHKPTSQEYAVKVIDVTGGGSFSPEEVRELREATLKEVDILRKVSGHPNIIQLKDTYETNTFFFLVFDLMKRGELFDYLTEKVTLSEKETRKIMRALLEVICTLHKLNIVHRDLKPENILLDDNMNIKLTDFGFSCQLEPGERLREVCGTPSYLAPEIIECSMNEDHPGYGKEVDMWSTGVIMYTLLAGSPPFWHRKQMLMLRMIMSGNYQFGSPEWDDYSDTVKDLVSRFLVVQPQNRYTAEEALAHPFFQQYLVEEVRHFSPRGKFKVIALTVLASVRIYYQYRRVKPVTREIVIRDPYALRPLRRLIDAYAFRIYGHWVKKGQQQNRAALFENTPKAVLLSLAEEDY

[15] = molecular target: Phosphorylase b kinase gamma catalytic chain, skeletal muscle/heart isoform (Homo sapiens) (UniProt Q16816); details: at 1 µM
[16] = molecular target: T2, Phosphorylase b kinase gamma catalytic chain, liver/testis isoform (Homo sapiens) (UniProt P15735); details: at 0.1 µM
T2 sequence (whole entry): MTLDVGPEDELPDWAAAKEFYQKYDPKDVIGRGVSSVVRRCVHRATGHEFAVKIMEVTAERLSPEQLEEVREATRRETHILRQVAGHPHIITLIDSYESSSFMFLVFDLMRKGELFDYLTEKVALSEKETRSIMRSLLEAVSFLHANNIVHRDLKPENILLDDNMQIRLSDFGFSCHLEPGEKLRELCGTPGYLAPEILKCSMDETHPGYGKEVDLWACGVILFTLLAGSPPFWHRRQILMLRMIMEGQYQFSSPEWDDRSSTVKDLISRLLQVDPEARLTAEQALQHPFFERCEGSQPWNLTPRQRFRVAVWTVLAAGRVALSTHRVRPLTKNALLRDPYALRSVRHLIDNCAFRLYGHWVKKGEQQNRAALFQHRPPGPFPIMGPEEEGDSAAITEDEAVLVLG

[17] = molecular target: T2, Phosphorylase b kinase gamma catalytic chain, liver/testis isoform (Homo sapiens); details: at 1 µM
[18] = molecular target: Serine/threonine-protein kinase pim-1 (Homo sapiens) (UniProt P11309); details: at 0.1 µM
Serine/threonine-protein kinase pim-1 (Homo sapiens), sequence (P11309 whole entry, looked up): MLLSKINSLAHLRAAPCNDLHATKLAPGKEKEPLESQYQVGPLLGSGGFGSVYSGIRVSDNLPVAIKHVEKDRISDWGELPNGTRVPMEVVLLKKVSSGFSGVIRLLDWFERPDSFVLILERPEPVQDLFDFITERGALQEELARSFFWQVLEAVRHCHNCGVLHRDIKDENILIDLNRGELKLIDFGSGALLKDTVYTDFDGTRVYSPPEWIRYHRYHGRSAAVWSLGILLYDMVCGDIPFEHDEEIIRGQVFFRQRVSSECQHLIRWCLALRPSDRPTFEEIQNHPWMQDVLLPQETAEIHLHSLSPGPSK

[19] = molecular target: Serine/threonine-protein kinase pim-1 (Homo sapiens) (UniProt P11309); details: at 1 µM
[20] = molecular target: Serine/threonine-protein kinase pim-2 (Homo sapiens) (UniProt Q9P1W9); details: at 0.1 µM;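 also: reported value is the mean percent inhibition of PIM2, measured in the GSK PKIS kinase inhibitor set screen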
Serine/threonine-protein kinase pim-2 (Homo sapiens), sequence (Q9P1W9 whole entry, looked up): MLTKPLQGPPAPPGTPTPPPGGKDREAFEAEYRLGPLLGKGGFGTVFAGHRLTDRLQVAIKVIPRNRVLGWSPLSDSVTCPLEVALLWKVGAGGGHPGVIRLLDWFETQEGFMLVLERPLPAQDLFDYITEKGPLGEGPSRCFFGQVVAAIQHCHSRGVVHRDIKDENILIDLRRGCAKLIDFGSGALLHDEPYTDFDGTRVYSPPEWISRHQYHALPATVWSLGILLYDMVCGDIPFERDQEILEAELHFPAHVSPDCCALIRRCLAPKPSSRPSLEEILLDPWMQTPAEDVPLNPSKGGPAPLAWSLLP

MAP/microtubule affinity-regulating kinase 3 (Homo sapiens), sequence (P27448 whole entry, looked up): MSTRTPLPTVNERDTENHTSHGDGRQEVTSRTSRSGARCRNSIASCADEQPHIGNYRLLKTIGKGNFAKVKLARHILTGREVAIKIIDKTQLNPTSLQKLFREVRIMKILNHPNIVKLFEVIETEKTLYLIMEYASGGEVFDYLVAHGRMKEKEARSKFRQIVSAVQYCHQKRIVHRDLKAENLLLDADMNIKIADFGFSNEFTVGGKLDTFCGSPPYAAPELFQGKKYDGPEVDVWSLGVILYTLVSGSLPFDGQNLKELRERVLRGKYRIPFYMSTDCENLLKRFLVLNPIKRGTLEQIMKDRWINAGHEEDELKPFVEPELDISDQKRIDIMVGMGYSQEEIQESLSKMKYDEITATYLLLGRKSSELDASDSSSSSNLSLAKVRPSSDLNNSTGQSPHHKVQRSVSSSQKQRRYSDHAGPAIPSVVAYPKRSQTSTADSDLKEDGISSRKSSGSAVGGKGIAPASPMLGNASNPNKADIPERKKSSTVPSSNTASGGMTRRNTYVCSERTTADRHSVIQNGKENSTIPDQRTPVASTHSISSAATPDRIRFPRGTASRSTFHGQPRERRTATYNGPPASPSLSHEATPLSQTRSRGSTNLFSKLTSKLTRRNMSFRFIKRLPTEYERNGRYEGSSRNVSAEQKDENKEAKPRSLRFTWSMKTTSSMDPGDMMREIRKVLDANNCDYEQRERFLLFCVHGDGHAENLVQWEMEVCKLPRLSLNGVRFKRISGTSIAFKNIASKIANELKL

Q: With `FC(F)(F)c1ccc(-c2nn3ncccc3c2-c2ccnc(Nc3ccc4c(c3)OCCO4)n2)cc1` as the compound, how does the inhibition [1] read?
A: 11.2%

Q: And the inhibition [2]?
A: 4.98%

Q: And the inhibition [3]?
A: 6.4%

Q: What about the inhibition [4] of the same compound?
A: -0.41%

Q: What about the inhibition [5] of the same compound?
A: -0.13%

Q: What about the inhibition [6] of the same compound?
A: 6.66%

Q: What about the inhibition [7] of the same compound?
A: 10.9%

Q: And the inhibition [8]?
A: 6.24%

Q: What about the inhibition [9] of the same compound?
A: 9.7%

Q: And the inhibition [10]?
A: 6.43%

Q: What about the inhibition [11] of the same compound?
A: 4.45%

Q: And the inhibition [12]?
A: 6.37%

Q: And the inhibition [13]?
A: 10.9%

Q: And the inhibition [14]?
A: 7.07%

Q: What about the inhibition [15] of the same compound?
A: 8.64%

Q: What about the inhibition [16] of the same compound?
A: 0.59%

Q: What about the inhibition [17] of the same compound?
A: 6.97%

Q: And the inhibition [18]?
A: 0.47%

Q: What about the inhibition [19] of the same compound?
A: 1.86%

Q: And the inhibition [20]?
A: 6.45%

Q: For `NC(=O)c1cccc(Nc2nccc(Nc3cccc(F)c3)n2)c1`, which inhibition [1] is on record?
A: 2.35%

Q: What about the inhibition [2] of the same compound?
A: 0.72%

Q: And the inhibition [3]?
A: 3.28%

Q: What about the inhibition [4] of the same compound?
A: -2.04%

Q: And the inhibition [5]?
A: 2.88%

Q: What about the inhibition [6] of the same compound?
A: 1.05%

Q: What about the inhibition [7] of the same compound?
A: 3.91%

Q: What about the inhibition [8] of the same compound?
A: 0.26%

Q: And the inhibition [9]?
A: 8.7%

Q: And the inhibition [10]?
A: -1.24%

Q: What about the inhibition [11] of the same compound?
A: 3.47%

Q: And the inhibition [12]?
A: 1.27%

Q: And the inhibition [13]?
A: 0.17%

Q: And the inhibition [14]?
A: -0.51%

Q: And the inhibition [15]?
A: 3.35%

Q: What about the inhibition [16] of the same compound?
A: 1.29%

Q: What about the inhibition [17] of the same compound?
A: 0.54%

Q: And the inhibition [18]?
A: -0.04%

Q: What about the inhibition [19] of the same compound?
A: -0.4%

Q: And the inhibition [20]?
A: -0.05%

Q: With `COc1ccc2ncnc(Nc3ccc(OCc4ccccc4)cc3)c2c1` as the compound, how does the inhibition [1] read?
A: 3.15%

Q: And the inhibition [2]?
A: 0.07%

Q: What about the inhibition [3] of the same compound?
A: -0.37%

Q: What about the inhibition [4] of the same compound?
A: -0.28%

Q: What about the inhibition [5] of the same compound?
A: 2.03%

Q: And the inhibition [6]?
A: 2.24%

Q: And the inhibition [7]?
A: 7.43%

Q: What about the inhibition [8] of the same compound?
A: 1.39%

Q: What about the inhibition [9] of the same compound?
A: 11.3%

Q: And the inhibition [10]?
A: 0.5%

Q: And the inhibition [11]?
A: 0.4%

Q: And the inhibition [12]?
A: -0.03%

Q: And the inhibition [13]?
A: 2.46%

Q: And the inhibition [14]?
A: 4.44%

Q: And the inhibition [15]?
A: 4.51%

Q: And the inhibition [16]?
A: 1.92%

Q: And the inhibition [17]?
A: 2.81%

Q: And the inhibition [18]?
A: 0.17%

Q: And the inhibition [19]?
A: 0.4%

Q: What about the inhibition [20] of the same compound?
A: -0.18%

Q: With `Nc1nccc(-c2c(-c3ccc(F)cc3)nn3cc(C(F)(F)F)ccc23)n1` as the compound, how does the inhibition [1] read?
A: -0.99%

Q: What about the inhibition [2] of the same compound?
A: -0.15%

Q: And the inhibition [3]?
A: -0.03%

Q: What about the inhibition [4] of the same compound?
A: 0.66%

Q: What about the inhibition [5] of the same compound?
A: -0.87%

Q: What about the inhibition [6] of the same compound?
A: 1.92%

Q: And the inhibition [7]?
A: 3.98%

Q: What about the inhibition [8] of the same compound?
A: 0.49%

Q: And the inhibition [9]?
A: 2.23%

Q: And the inhibition [10]?
A: -2.12%

Q: What about the inhibition [11] of the same compound?
A: -0.77%

Q: And the inhibition [12]?
A: 0.89%

Q: And the inhibition [13]?
A: 0.42%

Q: And the inhibition [14]?
A: 3.63%

Q: And the inhibition [15]?
A: 3.94%

Q: And the inhibition [16]?
A: 0.86%

Q: What about the inhibition [17] of the same compound?
A: 0.54%

Q: What about the inhibition [18] of the same compound?
A: 0.21%

Q: And the inhibition [19]?
A: -0.89%

Q: What about the inhibition [20] of the same compound?
A: -0.09%

Q: What does the source list for `CS(=O)(=O)CCNCc1nc(-c2ccc3ncnc(Nc4ccc(OCc5cccc(C(F)(F)F)c5)cc4)c3c2)cs1`?
A: inhibition [1]: 1.92%; inhibition [2]: -0.17%; inhibition [3]: 1.58%; inhibition [4]: 0.45%; inhibition [5]: 2.55%; inhibition [6]: 3.67%; inhibition [7]: 7.54%; inhibition [8]: 0.84%; inhibition [9]: 6.94%; inhibition [10]: 0.22%; inhibition [11]: 1.07%; inhibition [12]: 0.16%; inhibition [13]: -0.13%; inhibition [14]: 0.25%; inhibition [15]: 3.14%; inhibition [16]: 2.6%; inhibition [17]: 2.29%; inhibition [18]: 0.49%; inhibition [19]: -0.28%; inhibition [20]: -0.54%

Q: Which inhibition [1] does the source give for `O=C1Nc2ccc(-c3cccnc3)cc2C1=Cc1cc(Br)c(O)c(Br)c1` here?
A: 6.43%

Q: And the inhibition [2]?
A: 1.85%

Q: And the inhibition [3]?
A: 3.53%

Q: What about the inhibition [4] of the same compound?
A: 3.77%

Q: What about the inhibition [5] of the same compound?
A: 10.4%

Q: What about the inhibition [6] of the same compound?
A: 2.71%

Q: And the inhibition [7]?
A: 12.7%

Q: And the inhibition [8]?
A: 6.02%

Q: And the inhibition [9]?
A: 36%

Q: And the inhibition [10]?
A: 1.17%

Q: And the inhibition [11]?
A: 5.11%

Q: And the inhibition [12]?
A: 0.91%

Q: What about the inhibition [13] of the same compound?
A: 1.32%

Q: What about the inhibition [14] of the same compound?
A: 3.37%

Q: What about the inhibition [15] of the same compound?
A: 9.21%

Q: And the inhibition [16]?
A: 4.01%

Q: What about the inhibition [17] of the same compound?
A: -0.09%

Q: And the inhibition [18]?
A: 6.4%

Q: What about the inhibition [19] of the same compound?
A: 37.6%

Q: What about the inhibition [20] of the same compound?
A: 8.09%

Q: Which results are given for `CCCN1CCCC(c2ccc(Nc3nc(Nc4cc(F)ccc4C(N)=O)c4cc[nH]c4n3)c(OC)c2)C1` (stereo not given)?
A: inhibition [1]: 68.3%; inhibition [2]: 7.3%; inhibition [3]: 40.7%; inhibition [4]: 24%; inhibition [5]: 75.2%; inhibition [6]: 3.82%; inhibition [7]: 5.92%; inhibition [8]: 1.87%; inhibition [9]: 2.51%; inhibition [10]: 6.68%; inhibition [11]: 40%; inhibition [12]: -0.3%; inhibition [13]: 8.59%; inhibition [14]: 51.2%; inhibition [15]: 77.8%; inhibition [16]: 26.9%; inhibition [17]: 67.6%; inhibition [18]: 11.7%; inhibition [19]: 50.8%; inhibition [20]: 0.9%
